Results reported in PubChem BioAssay AID748 (Sanford-Burnham Center for Chemical Genomics, 2007).
Screen size: about 96,000 compounds; about 100 (0.1%) were called active. This is one part of a sample in which actives are shown more often than they occur.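 How the source made its calls: active means displacement above 50% at 20 µM plus a fluorescence interference ratio under 1.5; inactive means the rest.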 Entries with a potency or affinity are not part of this list.

Molecular target: Bcl-2-like protein 10 (Homo sapiens) (UniProt Q9HD36)
Assay: displacers of TR3 peptide from Bcl-B, primary screen, selectivity assay for Bfl-1 inhibitor project, biochemical, fluorescence polarization, FITC-TR3 peptide (AID 748);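 further: plate controls were wells without compound for no effect and wells lacking Bcl-B protein for full effect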
Details: FP displacement of FITC-TR3 peptide from Bcl-B; at 20 µM; hits give high values

Structure (SMILES) | displacement
CC1Cc2ccccc2N1C(=O)CSc1nc2cc3c(cc2cc1C#N)OCO3 (configuration not stated) | 3.7% (inactive)
COc1ccc2c3c(cccc13)N(C)N=C2C | 20.3% (inactive)
O=C(O)Cc1coc(-c2ccc(F)cc2)n1 | -15.2% (inactive)
O=C(Nc1ccc(F)cc1F)c1noc2c1CCC2 | 46.1% (inactive)
Cn1c2ccccc2c2c(C(=O)NCc3ccco3)cn(C3CCCCC3)c(=O)c21 | 11.7% (inactive)
COC(=O)c1ccc(N2CCC(C)CC2)c(N)c1 | -13.4% (inactive)
O=C(C[n+]1ccc(C(=O)N/N=C/c2ccc(Br)cc2)cc1)c1ccccc1 | 43.2% (inactive)
COc1ccc(CNC(=O)COC(=O)c2cc(-c3ccco3)nc3ccccc23)cc1 | 42.9% (inactive)
Cc1ccc(Cl)c(OCC(=O)Nc2ccc3c(c2)OCCO3)c1 | 1.3% (inactive)
CC(=O)Nc1cc(S(=O)(=O)Nc2ccccc2C)c(C)cc1C | -3.3% (inactive)
CCOC(=O)C1CCN(C(C(=O)Nc2ccc3c(c2)OCCO3)c2ccccc2)CC1 (configuration not stated) | -3.4% (inactive)
Clc1ccc(-c2nc3ccccc3n2OCc2ccccc2)cc1 | -9% (inactive)
CCOC(=O)c1[nH]c(C)c(/C(O)=C2\C(=O)C(=O)N(CCCN3CCOCC3)C2c2cccnc2)c1C (configuration not stated) | 5% (inactive)
CCCN(CCC)C(=O)Cn1c(=O)n(CCC(=O)NCCc2ccccc2)c(=O)c2ccccc21 | 1.2% (inactive)
c1ccc(CSc2n[nH]c(-c3ccco3)n2)cc1 | -8.3% (inactive)
CC(C)Cn1c(N2CCN(C(=O)c3cccs3)CC2)nc2ccccc21 | -1.5% (inactive)
CCC1=NNc2cccc3c(OC)ccc1c23 | 83.6% (active)
CC1(C)Cc2c(sc3c2c(=N)n(Cc2ccco2)c(=O)n3CC(=O)Nc2cccc(Cl)c2)CO1 | -38.7% (inactive)
Cc1cc(-c2nnc(-c3cc4ccccc4oc3=O)o2)c(C)n1-c1ccccc1 | 2.6% (inactive)
O=C1C(C2=NC(C(=O)O)C3C(=O)N(c4ccccc4)C(=O)C23)=C(O)c2ccccc21 (configuration not stated) | -7% (inactive)
CC(=O)Nc1ccc(NC(=O)C(C)n2nc([N+](=O)[O-])c(Br)c2C)cc1 (configuration not stated) | -5.9% (inactive)
COc1ccc(Cn2c(C)ccc2C)cc1 | -31.6% (inactive)
CC(C)c1nnc(NC(=O)CCN2C(=O)c3ccccc3C2=O)s1 | -5.9% (inactive)
COc1ccc(C)cc1NS(=O)(=O)c1cn(C)c(=O)n(C)c1=O | -4.4% (inactive)
Cc1cc(N)ccc1-n1c(C)ccc1C | -6.6% (inactive)

Structure (SMILES) | displacement
O=C(Nc1ccc(N2CCCCC2)cc1)c1ccccc1 | -3.3% (inactive)
COc1ccccc1-c1nn2c(-c3ccccc3Cl)nnc2s1 | 5.7% (inactive)
CC1CCN(C(=O)c2ccc3c(c2NCCO)C(=O)c2ccccc2C3=O)CC1 | 27.9% (inactive)
CCn1c(SCC(=O)Nc2ccc(S(N)(=O)=O)cc2)nnc1-c1ccccc1OC | -8.3% (inactive)
Cc1c(C(=O)Nc2cccc3cccnc23)oc2ccccc12 | 10.7% (inactive)
COc1ccc(N=C2SC(CC(=O)Nc3ccccc3)C(=O)N2CC2CCCO2)cc1 (configuration not stated) | -7.7% (inactive)
COc1cccc(C(=O)NC2CC3CCCC(C2)N3CC(=O)Nc2ccc(N(C)C)cc2)c1 (configuration not stated) | 7.7% (inactive)
Cc1cc(=O)oc2ccc(OCC(=O)N3CCC(C)CC3)cc12 | -6.2% (inactive)
Cc1cccc(C)c1NC(=O)CNc1ccccc1 | 0.2% (inactive)
Clc1ccc2nc(CN3CCCCC3)cn2c1 | 10.1% (inactive)
C/C(N)=C(/C#N)C(=O)CSc1nnc(Nc2cccc(C)c2C)s1 | -1.5% (inactive)
CCC1CCCCN1C(=O)COC(=O)c1n[nH]c2ccccc12 (configuration not stated) | -6% (inactive)
CC1Cc2nc(SCC(=O)NC3CCCCC3)n(C)c(=O)c2S1 (configuration not stated) | -2.6% (inactive)
CCOc1cc(C(=O)Nc2ccon2)cc(OCC)c1OCC | -15.8% (inactive)
O=C(Nc1cccnc1)c1c(F)cccc1F | 7.8% (inactive)
COc1ccc(OC)c(C2=NO[C@@H]3C(=O)N(c4cc(Cl)ccc4OC)C(=O)[C@H]23)c1 | 6% (inactive)
O=C(Nc1ccccc1C(=O)N1CCOCC1)c1noc2c1CCCC2 | -1.4% (inactive)
COCCn1c(=S)[nH]c2cc(OC)c(OC)cc2c1=O | 3% (inactive)
CCOC(=O)c1cnc2cc3c(cn2c1=O)CCCC3 | 0% (inactive)
CC1(C)C(=O)Nc2ccccc2N1C(=O)COC(=O)C1CCCCC1 | -3.4% (inactive)
C=CCn1c(C)cc(C(=O)CSc2nnc(NC(C)C)s2)c1C | -5.7% (inactive)
CCCn1c(CN2CCN(C(=O)c3ccco3)CC2)nc2c1c(=O)n(C)c(=O)n2C | -3.6% (inactive)
O=C(c1coc(=O)c(Br)c1)N1CCCc2ccccc21 | 18% (inactive)
CCOC(=O)C1CCN(C(=O)Nc2ccc3nc(-c4ccco4)c(-c4ccco4)nc3c2)CC1 | 95.6% (inactive)
CCNC(=O)CN1c2cccc3cccc(c23)S1(=O)=O | -6.3% (inactive)

Structure (SMILES) | displacement
CCn1c(SCC(N)=O)nc2sc3c(c2c1=O)CCCC3 | 1.5% (inactive)
CN1CCN(c2ccc(NC(=O)Cc3ccccc3)cc2)CC1 | -5.5% (inactive)
Cc1cc(C)c(C)c(S(=O)(=O)NCC(=O)O)c1C | 2.8% (inactive)
CC1=Nc2cccc3cccc(c23)N1 | 2.9% (inactive)
CCN(CC)S(=O)(=O)c1cc(C(=O)Nc2ccc(Cl)cn2)ccc1C | -1.9% (inactive)
O=C(CC1C(=O)OCN1C(=O)OCc1ccccc1)OCC(=O)c1ccccc1 (configuration not stated) | -0.3% (inactive)
O=[N+]([O-])c1ccc(Cl)c(-c2ccc(/C=N/c3c(-c4ccco4)nc4ccccn34)o2)c1 | 31.7% (inactive)
O=C(Nc1ccc(N2CCN(c3ccc(O)cc3)CC2)cc1)Oc1ccccc1 | -11.2% (inactive)
O=[N+]([O-])c1ccc(-c2ccc(/C=N/c3c(-c4ccco4)nc4ccccn34)o2)cc1 | 7.3% (inactive)
COc1ccccc1NC(=O)CNC(=O)c1ccc(F)cc1 | -4.7% (inactive)
Cc1nn(-c2ccccn2)c2c1-c1nc(N)ncc1CC2 | 6% (inactive)
COc1ccc(Cl)cc1C(=O)Nc1ccc(S(=O)(=O)N2CCCC2)cc1 | -12.1% (inactive)
CC(C)Oc1ccc(C(=O)Nc2ccc(N3CCCC3)cc2)cc1 | 0% (inactive)
O=C(Nc1ccc(N2CCOCC2)cc1)Nc1ccc(Cl)c(Cl)c1 | -11.1% (inactive)
O=S1(=O)CCC(NS(=O)(=O)c2cccc3cccnc23)C1 (configuration not stated) | -3.6% (inactive)
Cc1ccc(-c2cc(C(F)(F)F)n3nc(C(=O)Nc4c(C)n(C)n(-c5ccccc5)c4=O)cc3n2)cc1 | -12.8% (inactive)
CCOc1ccc(N2C(=O)CC(N3CCN(C4CCc5ccccc5C4)CC3)C2=O)cc1 (configuration not stated) | 5.4% (inactive)
CCn1nc(C)c(NC(=O)CCSc2nc(-c3ccco3)cc(C(F)(F)F)n2)c1C | -7% (inactive)
O=C(c1ccc(=O)oc1)N1CCOCC1 | -16.5% (inactive)
O=C(CNC(=O)c1ccco1)OCc1cccc(Cl)c1 | -8.6% (inactive)
Cn1c(=O)[nH]c(=O)c2c1nc(Br)n2CC(O)c1ccccc1 (configuration not stated) | 6.4% (inactive)
Cc1cc(C)n(Cc2ccc(C(=O)O)cc2)n1 | -12.7% (inactive)
Cn1c(=O)c2c3c(sc2n2c(SCc4ccc5c(c4)OCO5)nnc12)COC(C)(C)C3 | -8.4% (inactive)
CC(C(=O)OCC(=O)Nc1ncc(Cl)cc1Cl)N1C(=O)c2ccccc2C1=O (configuration not stated) | 21.3% (inactive)
O=C(Cc1cccs1)Nc1nnc(CCc2ccccc2)s1 | -0.1% (inactive)

Structure (SMILES) | displacement
O=C(O)CCCNc1cc(N2CCC3(CC2)OCCO3)c2noc3c2c1C(=O)c1ccccc1-3 | 33.8% (inactive)
COc1ccc(-c2noc(CSc3nnc(Cc4ccccc4)n3-c3cccc(C)c3)n2)cc1OC | -7.5% (inactive)
Cc1ccc(-c2nc3s/c(=C\c4ccco4)c(=O)n3n2)cc1 | -14.4% (inactive)
CSc1nc(C)cc(NC(N)=O)n1 | -7.4% (inactive)
Cc1ccc(NC(=O)c2noc3c2CCCCC3)cc1 | -10.5% (inactive)
CCOC(=O)c1snc(-c2ccc(F)cc2)c1N | -3.1% (inactive)
CCOc1ccc(C(=O)Nc2ccc(N3CCCC3)cc2)cc1 | 35.5% (inactive)
O=C(CCN1CCc2ccccc2CC1)c1ccc2c(c1)OCCO2 | 19.8% (inactive)
Cc1cccc(C)c1NC(=O)CSc1nnc(-c2ccco2)c(-c2ccco2)n1 | -4.1% (inactive)
CCCC(=O)Nc1cccc(-c2nc3cc(C)c(C)cc3o2)c1 | -1.8% (inactive)
Cc1ccc(NC(=O)CSc2nnc(-c3ccc(S(=O)(=O)N4CCOCC4)cc3)n2C)cc1 | 0.6% (inactive)
O=C1CCSc2cccc3cccc(c23)N1 | -2.2% (inactive)
COc1ccc2nc(SCC(=O)/C(C#N)=C(\C)N)[nH]c2c1 | -14.3% (inactive)
Cc1ccc2cccc(SCC(=O)N3CCOCC3)c2n1 | 1.9% (inactive)
COc1cc(NC(=O)COC(=O)c2nc3nc(C)cc(C)n3n2)cc(OC)c1 | 0.7% (inactive)
CC(=O)c1ccc(N2CCN(c3ncc(C(F)(F)F)cc3Cl)CC2)cc1 | -8.1% (inactive)
Cn1c(=O)c2nnn(/N=C(\c3ccccc3)C3CC3)c2n(C)c1=O | 0.7% (inactive)
NC(=O)c1cc(Cc2ccccc2)sc1NC(=O)c1ccco1 | 0% (inactive)
CCOC(=O)COc1ccc(S(=O)(=O)N2CCc3ccccc3C2)cc1 | 0.4% (inactive)
CC(C)n1c(SCCCc2ccccc2)nc2c1c(=O)[nH]c(=O)n2C | -3.8% (inactive)
Cc1ccc(NC(=O)CN2CC(C)SC2=NC2CCCCC2)cc1 (configuration not stated) | -0.9% (inactive)
COc1ccc2c(c1)c(=O)oc1c(C)c(OCC(=O)N3CCc4ccccc4C3)ccc12 | 17.9% (inactive)
